These results are taken from PubChem BioAssay (NCATS).

The structures appear in SMILES notation. Where “and” joins values, the source holds several entries; their conditions need not be identical. Identical values can stand only once. Inconclusive results are not listed. Calls of active or inactive are those of the source. Calls come from the whole dose curve; as a rule, active = well fitted curve in either direction with a large enough effect (not every such curve was filed as active); inconclusive = small, poorly fitted or top-dose-only effect, or another doubt; inactive = flat fitted curve, though single readings scatter.
% is set by controls: 0 for no effect and ±100 for the full control effect.

A short description of one test: AP1 Signaling Pathway (AID 357).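 Note: ME-180 reporter cells stimulated with EGF at its EC50 level.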 Particulars: ME-180 AP-1-bla reporter, EGF-induced, beta-lactamase ratio, 5 h; at 7.69 µM (top of the series). From the text:
NCGC Assay Overview: Activator protein-1 (AP-1), a transcription factor, plays an important role in tumor genesis by regulating genes involved in cell proliferation, differentiation, apoptosis, and angiogenesis. AP-1 activity is induced by a complex network of signaling pathways that involves extracellular signals, such as growth factors. The AP-1 protein complex formed from c-Fos and c-Jun binding to the AP-1 response element results in transcriptional activation of genes containing such elements within their promoter. Low molecular weight molecules have been discovered and developed to modulate various components of these signaling pathways, for example, MAP kinase inhibitors. However, many points of pathway modulation remain untested due to the lack of chemical probes making this signaling locus of general interest. Using a beta-lactamase reporter-gene under control of the AP-1 response element, a cell-based assay [CellSensor(TM) AP-1-bla ME-180 developed by Invitrogen Corp.] was used to measure EGF-induced signaling. Library compounds were measured for their ability to modulate positively or negatively the action of EC50 EGF on reporter gene activity. Compounds were screened in a titration series in 1536-well format. Positive and negative modulators were identified based on the AC50 values derived from the screening data.
NCGC Assay Protocol Summary: 2500 cells/5uL in Opti-MEM medium containing 0.5% dialyzed FBS, 0.1 mM NEAA, 1 mM sodium pyruvate and 10 mM HEPES was dispensed into 1536-well plates and cells were cultured at 37 degrees Celsius overnight. […] After centrifugation at 1000 rpm for 2 seconds the plates were incubated at 37 degrees Celsius for 5 hours. 1 uL of CCF4-dye mixture was added to each well. After incubated at room temperature for 2.5 hours the plates were measured on an EnVision plate reader at Excitation 405nm, Emission1=460nm and Emission 2=530nm. The %Activity was determined from the ratio of 460nm/530nm.
With `O=C(O)CP(=O)(O)O`, the activity change, negative = inhibition is 0.401% (inactive).

The test is the same for the next values; noted with them: ME-180 AP-1-bla reporter, EGF-induced, beta-lactamase ratio, 5 h; at 17.2 µM (top of the series).
Take `C#CCN(C)CCCOc1ccc(Cl)cc1Cl`: the activity change, negative = inhibition is -12.7% (inactive). `CC(=O)Oc1cc(C(C)C)c(OCCN(C)C)cc1C`: the activity change, negative = inhibition is 7.18% (inactive). Consider `CC(C)NNC(=O)c1ccncc1`, for which the activity change, negative = inhibition is 5.09% (inactive). For the compound `CC[N+](C)(C)c1cccc(O)c1`, the activity change, negative = inhibition was 1.89% (inactive) and 0.722% (inactive). For the compound `CC(C)[N+](C)(CCOC(=O)C1c2ccccc2Oc2ccccc21)C(C)C`, the activity change, negative = inhibition was 12.1% (inactive) and 5.76% (inactive). Still for that read-out and setting: the same measure for `COc1ccc2c(c1OC)C(=O)O[C@@H]2[C@H]1c2c(cc3c(c2OC)OCO3)CCN1C`: -3.96% (inactive). For the compound `Cc1nnc(SCC2=C(C(=O)O)N3C(=O)[C@@H](NC(=O)Cn4cnnn4)[C@H]3SC2)s1`, the activity change, negative = inhibition is 6.59% (inactive). `CCCCNC(=O)NS(=O)(=O)c1ccc(C)cc1`: the activity change, negative = inhibition was -5% (inactive) and 1.1% (inactive). `CC1=NS(=O)(=O)c2cc(Cl)ccc2N1`: the activity change, negative = inhibition was 5.8% (inactive) and -6.56% (inactive). Same read-out and setting: to `CCCCNc1ccc(C(=O)OCCN(C)C)cc1` belongs -19.5% (inactive); to `COc1cc(Cc2cnc(N)nc2N)cc(OC)c1OC`, 1.37% (inactive). The same measure, in the same setting: to `COCCc1ccc(OCC(O)CNC(C)C)cc1` (stereo not given) belongs 3.62% (inactive); to `c1cnc(N2CCN(Cc3ccc4c(c3)OCO4)CC2)nc1`, -7.76% (inactive); to `CCO/C([O-])=N/c1c[n+](N2CCOCC2)no1`, -2.58% (inactive) and 9.89% (inactive). Still for that read-out and setting: to `C(=C\c1ccccc1)/CN1CCN(C(c2ccccc2)c2ccccc2)CC1` belongs -4.86% (inactive); to `COc1ccc(CCN(C)CCCC(C#N)(c2cc(OC)c(OC)c(OC)c2)C(C)C)cc1OC` (stereo not given), -6.26% (inactive). In the case of `Cc1nc2sccn2c(=O)c1CCN1CCC(=C(c2ccc(F)cc2)c2ccc(F)cc2)CC1`, the activity change, negative = inhibition was -9.89% (inactive). Still for that read-out and setting: the same measure for `C[C@H](CS)C(=O)N1CCC[C@H]1C(=O)O`: -1.77% (inactive). `CCn1nc(C(=O)O)c(=O)c2cc3c(cc21)OCO3`: the activity change, negative = inhibition was -3.87% (inactive) and 14.9% (inactive).

Still in this test, the particulars now being: ME-180 (cervical carcinoma) AP-1-bla reporter, EGF-induced, beta-lactamase ratio, 5 h; at 38 µM (top of the series).
Turning to `C#CCN(C)CCCOc1ccc(Cl)cc1Cl`, the activity change, negative = inhibition was -0.876% (inactive). On the same count and under the same terms, to `CC(=O)Oc1cc(C(C)C)c(OCCN(C)C)cc1C` belongs 22.7% (inactive); to `CC(C)NNC(=O)c1ccncc1`, -0.742% (inactive); to `C[N+](C)(C)CCOC(=O)CCC(=O)OCC[N+](C)(C)C`, -1.57% (inactive). On the same count and under the same terms, the same measure for `CC[N+](C)(C)c1cccc(O)c1`: 2.69% (inactive); for `CC(C)[N+](C)(CCOC(=O)C1c2ccccc2Oc2ccccc21)C(C)C`: 3.91% (inactive). Still for that read-out and setting: the same measure for `O=C(O)CP(=O)(O)O`: 7.05% (inactive); for `CCCCNC(=O)NS(=O)(=O)c1ccc(C)cc1`: 6.49% (inactive). Turning to `CC1=NS(=O)(=O)c2cc(Cl)ccc2N1`, the activity change, negative = inhibition is -8.76% (inactive). On the same count and under the same terms, the same measure for `CCCCNc1ccc(C(=O)OCCN(C)C)cc1`: 22.1% (inactive); for `COc1cc(Cc2cnc(N)nc2N)cc(OC)c1OC`: -4.63% (inactive).

For the compound `COC(=O)[C@@H](N)Cc1ccc(O)c(O)c1`, the activity change, negative = inhibition was 2.14% (inactive).

As to `c1cnc(N2CCN(Cc3ccc4c(c3)OCO4)CC2)nc1`, the activity change, negative = inhibition is 13.9% (inactive). For `CN=C(NC#N)NCCSCc1nc[nH]c1C`, the activity change, negative = inhibition was -4.97% (inactive).

Turning to `CCCCNc1c(C(=O)OCC)c(C)nc2c1cnn2CC`, the activity change, negative = inhibition is -13.4% (inactive).

Regarding `Cc1nc2c([nH]1)c(=O)n(C)c(=O)n2Cc1ccco1`, the activity change, negative = inhibition was -6.02% (inactive). The same measure, in the same setting: to `CCO/C([O-])=N/c1c[n+](N2CCOCC2)no1` belongs 19.4% (inactive); to `Cc1nc2sccn2c(=O)c1CCN1CCC(=C(c2ccc(F)cc2)c2ccc(F)cc2)CC1`, -17.2% (inactive). Take `C[C@H](CS)C(=O)N1CCC[C@H]1C(=O)O`: the activity change, negative = inhibition was 3.53% (inactive). For the compound `CCn1nc(C(=O)O)c(=O)c2cc3c(cc21)OCO3`, the activity change, negative = inhibition was -2.22% (inactive).
